# Test results taken from PubChem BioAssay (Tox21).
# Unmarked numbers belong to inactive results. Inconclusive results are not listed. Entries that show only a call come without a potency. The source made the active and inactive calls. Unless noted, calls follow the shape of the full dose curve.
# Legend:
# [1] = Nuclear factor erythroid 2-related factor 2/antioxidant responsive element (Nrf2/ARE) small molecule agonists: qHTS cell viability counter screen in human keratinocytes (AID 1919968; active = well fitted curve in the direction sought with a large enough effect in the repeat runs; an effect the other way counts as inactive or inconclusive; also: nearly all actives have a fitted effect of over 55% in size; also: potency is read from the fitted curve at half-maximal effect)
# In short: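 KeratinoSens HaCaT cells, 1,500/well, preincubated 5 h, then exposed to compounds in DMSO for 23 h at 37 C/5% CO2. Viability read as CellTiter-Fluor fluorescence after 1 h, in the same wells as the ARE-luciferase read.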
# [2] = target: Gonadotropin-releasing hormone receptor (Homo sapiens) (UniProt P30968); experiment: Human gonadotropin-releasing hormone receptor (GnRHR) small molecule agonists, calcium flux assay in GnRHR-HEK293 cells (AID 1920063); also: nearly all actives have a fitted effect of over 35% in size
# In short: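 HEK293 cells stably expressing human GnRHR were dye-loaded for 1 h at 37 C. Compound was added in agonist mode and fluorescence (Ex/Em 480/540) recorded kinetically for 3 min. Fifteen concentrations, triplicates.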
# [3] = target: KiSS-1 receptor (Homo sapiens) (UniProt Q969F8); experiment: Human kisspeptin (KISS1R) small molecule agonists, calcium flux assay in KISS1R-HEK293 cells (AID 1920064; active = well fitted curve in the direction sought with a large enough effect in the repeat runs; an effect the other way counts as inactive or inconclusive)
# In short: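 HEK293 cells stably expressing human KISS1R were loaded with calcium dye for 1 h at 37 C, then given compound; fluorescence (Ex/Em 480/540) was read kinetically for 3 min. Fifteen concentrations, triplicate.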
# [4] = G protein-coupled receptor (GPCR) small molecule agonists, calcium flux assay: HEK293 wild type cell line counter screen (AID 1920065)
# In short: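 Wild-type HEK293 cells plated 18 h, loaded with calcium dye 1 h at 37 C, then compounds added in agonist mode (ATP as positive control). Kinetic fluorescence Ex/Em 480/540 recorded 3 min at 1 sec intervals; 15 concentrations, triplicate.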
# [5] = p53 small molecule agonists, cell-based qHTS assay with human liver microsomes (AID 1963577);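 also: p53 response element beta-lactamase reporter cells with liver microsomes plus NADPH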
# In short: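 With metabolic activation: human liver microsomes (0.5 mg/mL final) plus NADPH (0.5 mg/mL final) added alongside compounds to p53RE-bla cells; 16 h 37 C exposure; beta-lactamase read by LiveBLAzer fluorescence.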
# [6] = p53 small molecule agonists, cell-based qHTS assay with rat liver microsomes (AID 1963578)
# In short: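 Metabolic activation by rat liver microsomes and NADPH, each 0.5 mg/mL final, added right after compounds to p53RE-bla reporter cells (4,000/well, plated 5 h earlier). 16 h at 37 C, then LiveBLAzer substrate for 2 h at room temperature in the dark; fluorescence read-out.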
# [7] = p53 small molecule agonists, cell-based qHTS assay with human liver microsomes: qHTS cell viability counter screen (AID 1963579); also: nearly all actives have a fitted effect of over 45% in size; also: potency is read from the fitted curve at half-maximal effect
# In short: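 Metabolic activation used human liver microsomes and NADPH, both 0.5 mg/mL final, over 16 hours at 37 C on p53RE-bla cells (4,000/well). Cytotoxicity measured by CellTiter-Glo luminescence, 30 min at room temperature.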
# [8] = p53 small molecule agonists, cell-based qHTS assay: qHTS cell viability counter screen (AID 1963581); also: nearly all actives have a fitted effect of over 45% in size; also: potency is read from the fitted curve at half-maximal effect
# In short: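 p53RE-bla HCT-116 cells, compounds added 5 h after plating and incubated 16 h at 37 C. Cytotoxicity measured in the same wells as intracellular ATP by CellTiter-Glo luminescence after 30 min at room temperature.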
# [9] = p53 small molecule agonists, cell-based qHTS assay (AID 1963582; active = well fitted activation curve with a large enough effect in the signal ratio in the repeat runs, not every such curve was filed as active; the % refers to the signal ratio)
# In short: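 p53RE-bla reporter cells, compounds added in DMSO after 5 h plating, incubated 16 h at 37 C. Beta-lactamase read via 2 h room-temperature LiveBLAzer B/G FRET substrate, fluorescence intensity.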
# [10] = target: 5-hydroxytryptamine receptor 2A (Homo sapiens) (UniProt P28223); experiment: 5-hydroxytryptamine receptor 2A (HTR2A) small molecule antagonists, cell-based qHTS assay (AID 1963586); also: nearly all actives have a fitted effect of over 45% in size
# In short: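 Antagonist-mode intracellular calcium assay: DOI (4 nM) added after 5 min compound pre-incubation at room temperature to dye-loaded HTR2A-CHO cells. Fluorescence followed for 3 min, sampled every second.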
# [11] = target: 5-hydroxytryptamine receptor 2A (Homo sapiens) (UniProt P28223); experiment: 5-hydroxytryptamine receptor 2A (HTR2A) small molecule agonists, cell-based qHTS assay (AID 1963587); also: nearly all actives have a fitted effect of over 30% in size
# In short: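 CHO cells stably expressing human HTR2A, plated 18 h, loaded with calcium dye 1 h at 37 C. Agonist mode: compounds added and intracellular calcium fluorescence recorded kinetically for 2 min at 1 sec intervals.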
# [12] = target: Muscarinic acetylcholine receptor M1 (Homo sapiens) (UniProt P11229); experiment: Cholinergic receptor muscarinic 1 (CHRM1) small molecule antagonists, cell-based qHTS assay (AID 1963588); also: nearly all actives have a fitted effect of over 40% in size
# In short: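 CHRM1-CHO calcium-flux assay, antagonist mode. Cells were seeded 18 h, dye-loaded 1 h at 37 C and given compound for 5 min at RT, then acetylcholine was added at 50nM. FDSS fluorescence was read 3 min; 15 concentrations, three runs.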
# [13] = target: Muscarinic acetylcholine receptor M1 (Homo sapiens) (UniProt P11229); experiment: Cholinergic receptor muscarinic 1 (CHRM1) small molecule agonists, cell-based qHTS assay (AID 1963589); also: nearly all actives have a fitted effect of over 35% in size
# In short: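 CHO cells stably expressing human CHRM1 were loaded with calcium dye for 1 h at 37 C, then compound was added in agonist mode. Intracellular calcium fluorescence was followed kinetically at 1 s intervals. Fifteen concentrations were tested in three independent runs.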
# [14] = cAMP Responsive Elements (CRE) small molecule agonists, cell-based qHTS assay (AID 1963590)
# In short: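 CRE-bla HEK 293T cells, 2,000/well in DMEM with 10% dialyzed FBS and 25 mM HEPES, pre-incubated 18 h at 37 C, then exposed to compound 3 h at 37 C. Beta-lactamase reporter read with LiveBLAzer B/G FRET substrate after 2 h at room temperature.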
# [15] = cAMP Responsive Elements (CRE) small molecule antagonists, cell-based qHTS assay (AID 1963591; active = well fitted inhibition curve with a large enough effect in the signal ratio in the repeat runs, not every such curve was filed as active; the % refers to the signal ratio)
# In short: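 CRE-bla HEK293T cells plated 18 h, then given compound plus NKH477 at 0.25 uM final for 3 h at 37C. Beta-lactamase reporter read with LiveBLAzer B/G FRET substrate after 2 h at room temperature.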
# [16] = target: Beta-2 adrenergic receptor (Homo sapiens) (UniProt P07550); experiment: Adrenergic beta2 receptor (ADRB2) small molecule antagonists, cell-based qHTS assay (AID 1963592); also: series mostly up to about 92 µM; nearly all actives have a fitted effect of over 50% in size
# In short: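 Cells (CHO, stable ADRB2 overexpression) incubated 18-20hr at 37C; compounds added from DMSO; agonist mix (1nM isoproterenol, 100uM IBMX, 25uM Ro-20-1724) added; 0.5hr RT; d2-cAMP and anti-cAMP-cryptate added; 1hr RT; 665/615 nm read.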
# [17] = target: D(2) dopamine receptor (Homo sapiens) (UniProt P14416); experiment: Dopamine D2 receptor (DRD2) small molecule agonists, cell-based qHTS assay (AID 1963594); also: nearly all actives have a fitted effect of over 35% in size
# In short: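 HEK293 cells stably expressing human DRD2, pre-treated with PDE inhibitor Ro20-1724 (0.1 mM final) and compound 10 min at room temperature, then stimulated with NKH477 (200nM […]) for 30 min. cAMP read by HTRF (665/620 nm).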
# [18] = target: D(2) dopamine receptor (Homo sapiens) (UniProt P14416); experiment: Dopamine D2 receptor (DRD2) small molecule antagonists, cell-based qHTS assay (AID 1963595; active = well fitted inhibition curve with a large enough effect in the signal ratio in the repeat runs, with a control signal flat; the % refers to the signal ratio)
# In short: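 In this cell-based antagonist screen, compounds act for 10 min at room temperature before a 30 min challenge with 12 nM quinpirole and 200 nM NKH477. cAMP is quantified by HTRF competition in DRD2-HEK293 cells containing 0.1 mM Ro20-1724.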
# [19] = p53 small molecule agonists, cell-based qHTS assay with rat liver microsomes: qHTS cell viability counter screen (AID 1963580); also: nearly all actives have a fitted effect of over 45% in size
# In short: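 p53RE-bla HCT-116 cells were exposed 16 h at 37 C to compounds with rat liver microsomes (0.5 mg/mL) and NADPH (0.5 mg/mL). Viability was measured in the same wells as ATP content by CellTiter-Glo luminescence.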
# Sequence of KiSS-1 receptor (Homo sapiens) (Q969F8 whole entry, looked up): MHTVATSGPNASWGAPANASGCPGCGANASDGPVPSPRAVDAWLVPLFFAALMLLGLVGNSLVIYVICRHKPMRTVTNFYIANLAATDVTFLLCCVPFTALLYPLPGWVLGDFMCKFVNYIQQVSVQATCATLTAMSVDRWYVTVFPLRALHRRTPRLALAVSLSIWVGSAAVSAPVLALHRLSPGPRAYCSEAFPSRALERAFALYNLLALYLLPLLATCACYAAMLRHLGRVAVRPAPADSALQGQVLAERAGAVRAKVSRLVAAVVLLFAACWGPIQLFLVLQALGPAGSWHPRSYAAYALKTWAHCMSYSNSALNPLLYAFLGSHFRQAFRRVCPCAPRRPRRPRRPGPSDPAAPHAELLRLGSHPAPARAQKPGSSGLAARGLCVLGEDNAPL
# Sequence of 5-hydroxytryptamine receptor 2A (Homo sapiens) (P28223 whole entry, looked up): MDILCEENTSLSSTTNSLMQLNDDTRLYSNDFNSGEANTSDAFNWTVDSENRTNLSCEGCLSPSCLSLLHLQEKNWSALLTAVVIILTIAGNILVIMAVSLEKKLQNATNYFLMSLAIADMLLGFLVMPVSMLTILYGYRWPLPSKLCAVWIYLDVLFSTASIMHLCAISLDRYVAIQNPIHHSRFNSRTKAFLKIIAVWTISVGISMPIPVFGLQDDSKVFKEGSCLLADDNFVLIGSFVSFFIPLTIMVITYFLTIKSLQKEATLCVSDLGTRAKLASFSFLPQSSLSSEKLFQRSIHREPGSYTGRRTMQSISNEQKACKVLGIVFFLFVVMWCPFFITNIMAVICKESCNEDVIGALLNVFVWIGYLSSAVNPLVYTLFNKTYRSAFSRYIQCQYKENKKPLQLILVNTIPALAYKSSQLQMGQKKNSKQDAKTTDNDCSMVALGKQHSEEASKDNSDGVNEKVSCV
# Sequence of Beta-2 adrenergic receptor (Homo sapiens) (P07550 whole entry, looked up): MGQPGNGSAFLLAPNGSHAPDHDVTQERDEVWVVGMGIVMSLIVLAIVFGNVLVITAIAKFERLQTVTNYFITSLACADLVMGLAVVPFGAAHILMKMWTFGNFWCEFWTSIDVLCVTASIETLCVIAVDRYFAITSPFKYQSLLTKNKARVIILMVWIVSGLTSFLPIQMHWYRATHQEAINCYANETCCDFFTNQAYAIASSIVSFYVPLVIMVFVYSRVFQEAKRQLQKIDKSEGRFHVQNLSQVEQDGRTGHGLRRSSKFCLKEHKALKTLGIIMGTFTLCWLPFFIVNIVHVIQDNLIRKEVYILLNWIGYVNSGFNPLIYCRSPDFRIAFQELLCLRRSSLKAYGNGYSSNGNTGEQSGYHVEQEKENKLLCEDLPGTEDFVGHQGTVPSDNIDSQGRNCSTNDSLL
# Sequence of Gonadotropin-releasing hormone receptor (Homo sapiens) (P30968 whole entry, looked up): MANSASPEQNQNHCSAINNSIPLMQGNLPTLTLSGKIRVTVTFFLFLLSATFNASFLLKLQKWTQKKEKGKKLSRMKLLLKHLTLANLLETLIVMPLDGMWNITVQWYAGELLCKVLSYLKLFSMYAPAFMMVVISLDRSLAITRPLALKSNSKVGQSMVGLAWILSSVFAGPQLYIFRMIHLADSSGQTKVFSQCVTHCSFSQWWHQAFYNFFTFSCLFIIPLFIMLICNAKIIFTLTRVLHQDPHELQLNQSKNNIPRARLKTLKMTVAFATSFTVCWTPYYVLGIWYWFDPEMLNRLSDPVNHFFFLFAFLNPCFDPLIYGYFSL
# Sequence of Muscarinic acetylcholine receptor M1 (Homo sapiens) (P11229 whole entry, looked up): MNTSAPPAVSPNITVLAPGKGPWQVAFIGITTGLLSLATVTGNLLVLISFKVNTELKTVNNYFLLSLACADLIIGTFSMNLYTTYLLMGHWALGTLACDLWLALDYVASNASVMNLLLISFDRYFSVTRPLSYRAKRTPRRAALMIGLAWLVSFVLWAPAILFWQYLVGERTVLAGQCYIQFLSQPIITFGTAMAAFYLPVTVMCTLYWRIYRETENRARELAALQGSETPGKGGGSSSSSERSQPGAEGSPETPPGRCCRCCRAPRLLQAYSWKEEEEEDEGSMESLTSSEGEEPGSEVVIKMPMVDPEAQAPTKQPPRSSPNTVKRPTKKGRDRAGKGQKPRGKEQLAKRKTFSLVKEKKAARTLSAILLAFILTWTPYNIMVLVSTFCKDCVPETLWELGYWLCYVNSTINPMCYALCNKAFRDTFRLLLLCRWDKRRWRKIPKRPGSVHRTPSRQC
# Sequence of D(2) dopamine receptor (Homo sapiens) (P14416 whole entry, looked up): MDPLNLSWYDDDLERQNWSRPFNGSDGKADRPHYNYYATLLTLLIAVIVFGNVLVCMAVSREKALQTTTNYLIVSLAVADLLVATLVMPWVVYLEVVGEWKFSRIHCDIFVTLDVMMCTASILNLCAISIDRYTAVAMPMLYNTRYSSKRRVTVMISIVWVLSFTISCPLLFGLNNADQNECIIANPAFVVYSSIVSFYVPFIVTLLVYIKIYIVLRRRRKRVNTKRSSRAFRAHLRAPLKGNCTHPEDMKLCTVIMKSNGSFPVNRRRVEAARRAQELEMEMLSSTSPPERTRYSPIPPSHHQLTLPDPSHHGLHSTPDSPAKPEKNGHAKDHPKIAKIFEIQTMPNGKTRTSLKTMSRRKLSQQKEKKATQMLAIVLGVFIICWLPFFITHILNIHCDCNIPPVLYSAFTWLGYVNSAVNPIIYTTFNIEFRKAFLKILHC
SMILES,Potency [1],Potency [2],Potency [3],Potency [4],Potency [5],Potency [6],Potency [7],Potency [8],Potency [9],Potency [10],Potency [11],Potency [12],Potency [13],Potency [14],Potency [15],Potency [16],Potency [17],Potency [18],Potency [19]
CC(C)COP(=O)(OCC(C)C)OCC(C)C,inactive,inactive,inactive,inactive,inactive,inactive,inactive,inactive,inactive,inactive,inactive,inactive,inactive,inactive,inactive,inactive,inactive,inactive,
C[C@]12CC[C@H]3[C@@H](CCC4=CC(=O)CC[C@@H]43)[C@@H]1CC[C@@H]2OC(=O)CCC1CCCCC1,inactive,inactive,inactive,inactive,inactive,inactive,inactive,inactive,,inactive,inactive,inactive,inactive,inactive,inactive,inactive,inactive,,inactive
CCOC(=O)N(C)C(=O)CSP(=S)(OCC)OCC,inactive,inactive,inactive,inactive,inactive,inactive,inactive,inactive,inactive,inactive,inactive,,inactive,inactive,,inactive,inactive,inactive,inactive
CCC/C(=N\OCC)C1=C(O)CC(CC(C)SCC)CC1=O (centres undefined),inactive,inactive,inactive,inactive,inactive,inactive,inactive,inactive,inactive,inactive,inactive,inactive,inactive,,,inactive,,inactive,inactive
Clc1ccc(CCC(Cn2ccnc2)Sc2c(Cl)cccc2Cl)cc1 (centres undefined),29.8 µM (active),inactive,inactive,inactive,inactive,inactive,inactive,,,,,inactive,,,,inactive,inactive,,inactive
O=c1c(C2CC(c3ccc(-c4ccc(Br)cc4)cc3)Cc3ccccc32)c(O)sc2ccccc12 (centres undefined),29.8 µM (active),inactive,inactive,inactive,inactive,inactive,inactive,8.9 µM (active),inactive,inactive,inactive,inactive,inactive,,,inactive,inactive,inactive,inactive
CC(=O)OC(c1ccccc1)C(Cl)(Cl)Cl (centres undefined),inactive,inactive,inactive,inactive,inactive,inactive,inactive,inactive,inactive,,inactive,inactive,inactive,inactive,inactive,inactive,inactive,inactive,inactive
O=C1C[C@@H]2OCC=C3CN4CC[C@]56c7ccccc7N1[C@H]5[C@H]2[C@H]3C[C@H]46,inactive,inactive,inactive,inactive,inactive,inactive,inactive,inactive,inactive,,,,,inactive,inactive,inactive,inactive,inactive,inactive
CCCCCOC(=O)c1ccccc1C(=O)OCCCCC,inactive,inactive,inactive,inactive,inactive,inactive,inactive,,,inactive,inactive,inactive,inactive,inactive,inactive,inactive,inactive,inactive,inactive
SCc1ccccc1,inactive,inactive,inactive,inactive,inactive,inactive,inactive,inactive,inactive,,inactive,inactive,inactive,inactive,inactive,inactive,,inactive,inactive
C=CC(=O)OCCN(C)C,inactive,inactive,inactive,inactive,inactive,inactive,inactive,inactive,inactive,,inactive,,inactive,inactive,inactive,,inactive,,inactive
CC(C)(CCl)C(=O)Cl,inactive,inactive,inactive,inactive,inactive,inactive,18.2 µM (active),inactive,inactive,,inactive,inactive,inactive,inactive,inactive,inactive,inactive,inactive,inactive
c1cncc([C@@H]2CCCCN2)c1,inactive,inactive,inactive,inactive,inactive,inactive,inactive,inactive,,inactive,inactive,inactive,inactive,inactive,inactive,inactive,inactive,inactive,inactive
